According to the supplement of paper PMC7057948, “A genome-wide approach for identification and characterisation of metabolite-inducible systems” (Nature Communications, 2020):

Test system: FdsR/P_H16_RS03165 formate biosensor (pEH134)
Assay: relative induction of RFP reporter vs primary effector; higher = stronger activation
Settings: inducer concentration 5 mM; 6 h; Cupriavidus necator H16; minimal medium + 0.4% gluconate
Description: (§1)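 Orthogonality screen of 21 primary inducers against 21 transcription factor/inducible promoter–mRFP biosensors in C. necator H16 in minimal medium, robotic 96-well format, 5 mM inducer, 30 °C. OD-normalised RFP fluorescence was read 6 h later and expressed as relative induction (%) = 100 × (FL compound − FL uninduced)/(FL primary inducer − FL uninduced); mean of n=4. Cognate pairs (100% by definition) omitted.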

Row | Compound | relative induction of RFP reporter
1 | C=C(CC(=O)O)C(=O)O [itaconate] | -5.89%
2 | O=C(O)CCO [3-hydroxypropanoate] | -8.81%
3 | O=C(O)C(O)C(O)C(=O)O (centres undefined) [tartrate] | -1.89%
4 | CC(=O)C(C)O (centres undefined) [acetoin] | -6.92%
5 | O=C(O)C1CCCCC1 [cyclohexane-1-carboxylate] | -8.69%
6 | OC1OC[C@H](O)[C@H](O)[C@H]1O (mixture of isomers) [L-arabinose] | -1.73%
7 | O=C(O)c1ccc(O)c(O)c1 [3,4-dihydroxybenzoate] | 8.18%
8 | C=CC(=O)O [acrylate] | -7.94%
9 | O=C(O)c1ccccc1 [benzoate] | -1.25%
10 | N[C@@H](Cc1ccc(O)cc1)C(=O)O [L-tyrosine] | -2.95%
11 | NCCC(=O)O [β-alanine] | -3.65%
12 | O=C(O)CS(=O)(=O)O [sulfonatoacetate] | -4.35%
13 | Nc1ccccc1C(=O)C[C@H](N)C(=O)O [L-kynurenine] | -4.32%
14 | O=C(O)c1ccccc1O [salicylate] | -11.3%
15 | O=c1[nH]c(=O)c2nc[nH]c2[nH]1 [xanthine] | -4.71%
16 | N[C@@H](Cc1ccccc1)C(=O)O [L-phenylalanine] | -4.81%

Test system: GabR/P_H16_RS23655 GABA biosensor (pEH256)
Assay: as above
Settings: inducer concentration 5 mM; 6 h; Cupriavidus necator H16; minimal medium + 0.4% gluconate
Description: as §1

Row | Compound | relative induction of RFP reporter
17 | C=C(CC(=O)O)C(=O)O [itaconate] | -1.61%
18 | O=C(O)CCO [3-hydroxypropanoate] | -1.71%
19 | O=C(O)C(O)C(O)C(=O)O (centres undefined) [tartrate] | 0.312%
20 | CC(=O)C(C)O (centres undefined) [acetoin] | -1.36%
21 | O=C(O)C1CCCCC1 [cyclohexane-1-carboxylate] | -0.578%
22 | OC1OC[C@H](O)[C@H](O)[C@H]1O (mixture of isomers) [L-arabinose] | -0.944%
23 | O=C(O)C(=O)c1ccccc1 [phenylglyoxylate] | -2.13%
24 | O=C(O)c1ccc(O)c(O)c1 [3,4-dihydroxybenzoate] | -1.96%
25 | C=CC(=O)O [acrylate] | 0.12%
26 | O=C(O)c1ccccc1 [benzoate] | -2.52%
27 | N[C@@H](Cc1ccc(O)cc1)C(=O)O [L-tyrosine] | -2.3%
28 | NCCC(=O)O [β-alanine] | -1.1%
29 | O=C(O)CS(=O)(=O)O [sulfonatoacetate] | -1.11%
30 | O=CO [formate] | -0.53%
31 | Nc1ccccc1C(=O)C[C@H](N)C(=O)O [L-kynurenine] | -1.24%
32 | O=C(O)c1ccccc1O [salicylate] | 1.28%
33 | O=c1[nH]c(=O)c2nc[nH]c2[nH]1 [xanthine] | -1.02%
34 | N[C@@H](Cc1ccccc1)C(=O)O [L-phenylalanine] | -2.3%
